{
  "source": "PubChem BioAssay (NCI)",
  "note": "The panel holds about 83,000 compounds, 20% with a hit somewhere; the sample as a whole holds those more often.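 Cells were grown in 96-well plates and exposed to the test compound at a single concentration for 48 hours; results are reported as percent growth, with values below 10 considered active.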 Unmarked numbers belong to inactive results. Calls of active or inactive are those of the source.",
  "data": [
    {"tested_on": "UO-31 renal", "assay": "NCI-60 one-dose screen, 48 h (100 = growth as untreated, 0 = no growth, -100 = all killed)", "settings": "10 µM", "values": [
      {"smiles": "C=CCSC(CC)(CC)C(=O)NC", "growth": "94.4%"},
      {"smiles": "Cc1c(Cl)cccc1NC(=O)CCCl", "growth": "86.6%"},
      {"smiles": "CC(=O)C1N=NCC1c1ccccc1", "note": "(centres undefined)", "growth": "92.3%"},
      {"smiles": "CCN(CC)CCOc1cccc2c1C(=O)c1cccc(OCCN(CC)CC)c1C2=O", "growth": "41%"},
      {"smiles": "CC(C)(C)OC(=O)CN1CCc2c(sc3ncnc(N/N=C/c4ccccc4Br)c23)C1", "growth": "37.6%"},
      {"smiles": "N#CCc1csc(Cc2ccccc2)n1", "growth": "88.7%"},
      {"smiles": "Clc1ccc(C2=NN=C3C(Cc4ccccc4)=Nc4ccccc4N3C2)cc1", "growth": "63.1%"},
      {"smiles": "CCN(CC)CC(=O)N(CC)c1ccc(C)c(Cl)c1", "growth": "90.7%"},
      {"smiles": "COc1cc(-c2csc(NC(=O)Nc3ccc(Cl)c(C(F)(F)F)c3)n2)cc(OC)c1OC", "growth": "-1.04% (active)"}
    ]},
    {"tested_on": "TK-10 renal", "assay": "NCI-60 one-dose screen, 48 h (100 = growth as untreated, 0 = no growth, -100 = all killed)", "settings": "10 µM", "values": [
      {"smiles": "CCOS(=O)(=O)c1c(C(C)C)cc(C(C)C)cc1C(C)C", "growth": "95.1%"},
      {"smiles": "CC(C)CCN(CCC(C)C)CC(=O)Nc1ccc(S(=O)(=O)c2ccc(NC(=O)CN(CCC(C)C)CCC(C)C)cc2)cc1", "growth": "96.4%"},
      {"smiles": "O=C(N/N=C/c1cc([N+](=O)[O-])ccc1O)c1cccc2ccccc12", "growth": "46.3%"},
      {"smiles": "COc1cc(Cc2cc(-c3ccccc3)n[nH]c2=O)cc(OC)c1OC", "growth": "75.5%"},
      {"smiles": "C1CN(CC2CCC(CN3CCOCC3)O2)CCO1", "note": "(centres undefined)", "growth": "95.8%"},
      {"smiles": "Cc1cc(=O)n2nnc3cc(Cl)c(Cl)cc3n12", "growth": "102%"},
      {"smiles": "CC(=O)N[C@H](C(=O)N[C@@H](CCCNC(=N)N)C(=O)N[C@@H](CCCCN)C(=O)N[C@@H](CCCNC(=N)N)C(=O)N[C@]1(C)CCCCCC/C=C\\CCC[C@@](C)(C(=O)N[C@@H](CCCNC(=N)N)C(=O)N[C@@H](CCC(=O)O)C(=O)N[C@@H](CC(C)C)C(=O)N[C@H](C(=O)N[C@@H](CCC(=O)O)C(N)=O)C(C)C)NC(=O)[C@H](CCC(N)=O)NC(=O)[C@H](CC(C)C)NC(=O)[C@H](CC(C)C)NC(=O)[C@H](CCCNC(=N)N)NC(=O)[C@H](CCCNC(=N)N)NC(=O)[C@H](CC(C)C)NC1=O)C(C)C", "growth": "-43% (active)"},
      {"smiles": "Cc1ccc(/C=C2/C(=O)N(C)c3ccc(S(=O)(=O)Nc4ccc(C(C)(C)C)cc4)cc32)s1", "growth": "90.9%"},
      {"smiles": "CC(=O)[C@H]1CC[C@]2(C)[C@@H]1CC[C@@H]1[C@@]3(C)CC(CCC#N)(CCC#N)C(=O)C(C)(C)[C@@H]3CC[C@]12C", "growth": "104%"},
      {"smiles": "O=C(CCn1cnc2c(cc(-c3ccccc3)n2-c2ccccc2)c1=O)Nc1ccc(F)cc1", "growth": "92.8%"},
      {"smiles": "Cc1c(Cl)cccc1NC(=O)CN1CCOCC1", "growth": "84.4%"},
      {"smiles": "CC(C)(C)OC(=O)CN1CCc2c(sc3ncnc(N/N=C/c4cccc5ccccc45)c23)C1", "growth": "50.5%"},
      {"smiles": "CCn1c(SCc2ccc(C)cc2)nnc1-c1nn(-c2ccc(Cl)cc2Cl)c(-c2ccc(Cl)cc2)c1C", "growth": "18.1%"},
      {"smiles": "O=C(Nc1nc(-c2ccccc2)nc2c1sc(=S)n2-c1ccccc1)C(F)(F)F", "growth": "117%"},
      {"smiles": "Cc1c[nH]c(=O)n(Cc2nnc(CCC(=O)c3nc4ccccc4[nH]3)o2)c1=O", "growth": "64.1%"},
      {"smiles": "CCCCN(CCCC)C(=O)[C@H](CC)[C@@H]1CC[C@@H](C)[C@@H]([C@H](C)[C@@H](O)[C@@H](C)C(=O)[C@H](CC)C2O[C@]3(C=CC(=O)[C@]4(CC[C@@](C)([C@H]5CC[C@](O)(CC)[C@H](C)O5)O4)O3)[C@H](C)C[C@@H]2C)O1", "note": "(some centres undefined)", "growth": "42.6%"},
      {"smiles": "CCN(CC)CCOc1cccc2c1C(=O)c1ccccc1C2=O", "growth": "97.6%"},
      {"smiles": "COc1cc(OC)c2c(=O)c(O)c(-c3ccccc3)oc2c1", "growth": "96.8%"},
      {"smiles": "COc1ccc(-c2cc(-c3ccccc3)nc(SCCCC(=O)NO)n2)cc1", "growth": "6.16% (active)"},
      {"smiles": "COc1cc(-c2nn(-c3ccc(NC(=O)NCCNS(=O)(=O)c4ccc(F)cc4)cc3)cc2-c2ccncc2)ccc1Cl", "growth": "28.1%"},
      {"smiles": "Cc1[nH]c2ccccc2c1/C=N/Nc1ncnc2sc3c(c12)CCN(CC(=O)OC(C)(C)C)C3", "growth": "101%"},
      {"smiles": "O=C1CSC(=S)N1/N=C/c1ccc(Cl)s1", "growth": "118%"},
      {"smiles": "O=C(CC(CC(=O)c1ccccc1)c1ccccc1O)c1ccccc1", "growth": "98.6%"},
      {"smiles": "CCOC(=O)c1cc(C(=O)c2cc(OC)cc(OC)c2)n2nc(C)ccc12", "growth": "65%"},
      {"smiles": "CCCc1cn(CC(=O)Nc2nc3ccccc3s2)nn1", "growth": "103%"},
      {"smiles": "CC(CN(C)C)Oc1ccc(OC(C)CN(C)C)c2c1C(=O)c1ccccc1C2=O", "note": "(centres undefined)", "growth": "42.7%"},
      {"smiles": "COc1cc(-c2nn(-c3cccc(NC(=O)NCCNC(=O)c4cccc(C(F)(F)F)c4)c3)cc2-c2ccncc2)ccc1Cl", "growth": "90%"},
      {"smiles": "Cc1ccc(NCCNCC(C)(C)O)c2c(=O)c3ccc(Cl)cc3sc12", "growth": "74.2%"},
      {"smiles": "CNS(=O)(=O)Oc1ccc(-c2sc3cc(OS(=O)(=O)NC)ccc3c2C(=O)c2ccc(OCCN3CCCCC3)cc2)cc1", "growth": "99.5%"},
      {"smiles": "CN(C)CCOc1ccccc1NC1=C(Cl)C(=O)C(Nc2ccccc2OCCN(C)C)=C(Cl)C1=O", "growth": "85.4%"},
      {"smiles": "COc1cc(-c2nn(-c3cccc(NC(=O)CCNc4ccc(N5CCOCC5)cc4)c3)cc2-c2ccncc2)ccc1Cl", "growth": "24.7%"},
      {"smiles": "C=CCSC(CC)(CC)C(=O)NC", "growth": "102%"},
      {"smiles": "Cc1c(Cl)cccc1NC(=O)CCCl", "growth": "89.3%"},
      {"smiles": "CC(=O)C1N=NCC1c1ccccc1", "note": "(centres undefined)", "growth": "96.1%"},
      {"smiles": "CCN(CC)CCOc1cccc2c1C(=O)c1cccc(OCCN(CC)CC)c1C2=O", "growth": "47.4%"},
      {"smiles": "CC(C)(C)OC(=O)CN1CCc2c(sc3ncnc(N/N=C/c4ccccc4Br)c23)C1", "growth": "90.8%"},
      {"smiles": "N#CCc1csc(Cc2ccccc2)n1", "growth": "89.9%"},
      {"smiles": "Clc1ccc(C2=NN=C3C(Cc4ccccc4)=Nc4ccccc4N3C2)cc1", "growth": "68.4%"},
      {"smiles": "CCN(CC)CC(=O)N(CC)c1ccc(C)c(Cl)c1", "growth": "93.6%"},
      {"smiles": "COc1cc(-c2csc(NC(=O)Nc3ccc(Cl)c(C(F)(F)F)c3)n2)cc(OC)c1OC", "growth": "-4.34% (active)"}
    ]}
  ]
}
